Experimental data as given in PubChem BioAssay AID893 (National Center for Advancing Translational Sciences (NCATS), 2007).
The campaign covered roughly 75,000 compounds. About 5,700 (7.6%) were called active. Where a call stands in place of a potency, no number is given. Not shown: some 7% with an inconclusive outcome. The full list was thinned out, with actives kept by preference. Unmarked numbers belong to inactive results. Calls come from the whole dose curve; as a rule, active = well fitted inhibition curve with a large enough effect; inconclusive = small, poorly fitted or top-dose-only effect; inactive = no such curve, though single readings can be large or run the other way.

target: 3-hydroxyacyl-CoA dehydrogenase type-2 (Homo sapiens) (UniProt Q99714); assay: qHTS Assay for Inhibitors of HSD17B4, hydroxysteroid (17-beta) dehydrogenase 4; details: recombinant HSD17B10, NADH fluorescence kinetic; series mostly up to 57.1 µM;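 note: the protocol describes HADH2 (HSD17B10) and not the HSD17B4 of the title; nearly all actives have a fitted effect of over 70% in size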
Method in brief: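 Enzyme plus compound, 15 min room temperature; substrate mix added (NAD+ 1 mM, beta-hydroxybutyryl-CoA 90 uM final); plates read kinetically for NADH fluorescence. HADH2 was His-tagged, E. coli-derived, 20 nM.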
Potency is the fitted concentration of half-maximal effect.

| Compound | Potency | activity change, negative = inhibition |
| --- | --- | --- |
| Clc1ccc(CSc2nnc([C@@H]3CCCN3)o2)cc1 | inactive | – |
| N#Cc1cccc(-c2nc3cnc(N4CCNCC4)nc3n(C3CC3)c2=O)c1 | 3.98 µM (active) | – |
| C/C(CCN1CCCCc2nc(C)c(C)cc21)=N\O[C@@H](C)c1cn([C@@H]2COC[C@@H]2O)nn1 | – | 0.914% [at 11.4 µM] |
| O=c1[nH][nH]c(=O)c2cc(N3CCCC3)ccc12 | 31.6 µM (active) | – |
| CCCC[C@H]1C(=O)N(c2ccccc2)N(c2ccc(O)cc2)C1=O | inactive | – |
| Cc1c(O)cc(O)c2c(=O)c(-c3ccc(O)cc3)coc12 | inactive | – |
| CCOC(=O)N/N=C1/C[C@@H](O)[C@@H](O)[C@@H]2[C@@H]3C(=O)N(CC)C(=O)[C@H]3CC[C@H]12 | – | 7.25% [at 11.4 µM] |
| Cc1occc1C(=O)Nc1nnc(C2CCCCC2)s1 | inactive | – |
| COc1ccc(C2C(C(=O)Nc3ccccc3OC)=C(C)Nc3nnnn32)c(OC)c1 (configuration not stated) | inactive | – |
| c1cc(-n2cnnn2)ccc1NC1=NCCC1 | inactive | – |
| O=C(O)c1c(Br)c(Br)c(Br)c(Br)c1C1c2ccc(O)cc2Oc2cc(O)ccc21 | 0.794 µM (active) | – |
| Cn1c(=O)n(C)c(=O)n(CC(=O)N2CCCCC2)c1=O | inactive | – |
| CCN(Cc1cc2cc(C)ccc2[nH]c1=O)S(=O)(=O)c1ccccc1 | inactive | – |
| Cc1c(C)c2cc3c4c(oc3c(C)c2oc1=O)CCCC4 | inactive | – |
| CCN(CC)S(=O)(=O)c1cccc(C(=O)Nc2ccccc2)c1 | inactive | – |
| Cc1cc(NC(=O)CSc2nnc(-c3ccc(Cl)s3)o2)no1 | 31.6 µM (active) | – |
| COc1ccc(-c2nc3cnc(Oc4ccccc4)nc3n(Cc3cccs3)c2=O)cc1 | 12.6 µM (active) | – |
| COc1cccc(-c2nc(S(=O)(=O)c3ccccc3)c(N3CCOCC3)o2)c1 | inactive | – |
| CCCCN(CC)CCCNC(=O)CS(=O)(=O)Cc1nc(-c2cccc(OC)c2)oc1C | inactive | – |
| CCn1ncc(Br)c1C(=O)Nc1cc(C)ccc1F | inactive | – |
| Cn1c(CN2CCOCC2)nc2cc(NC(=O)c3ccc(Cl)cc3)ccc21 | inactive | – |
| CCCCC(CC)CN (configuration not stated) | inactive | – |
| O=c1oc2cc(O)ccc2cc1-c1ccc(F)cc1 | inactive | – |
| COC(=O)c1cn(CC(=O)NCc2cccs2)c2ccccc12 | inactive | – |
| CC(=O)Nc1ccc(N2CCOCC2)c(C(=O)Nc2cccc(C)c2)c1 | inactive | – |
| O=C(c1cccc(C(=O)N2CCN(c3ccc(F)cc3)CC2)c1)N1CCN(c2ccc(F)cc2)CC1 | inactive | – |

| Compound | Potency | activity change, negative = inhibition |
| --- | --- | --- |
| Nc1ncnc2c1ncn2C1CC(O)C(CO)O1 (configuration not stated) | inactive | – |
| Cc1cccc(NC(=O)c2ccc3ccccc3n2)n1 | inactive | – |
| C=CCc1cccc2cc(C(=O)N3CCN(C(=O)OCC)CC3)c(=O)oc12 | 25.1 µM (active) | – |
| CCn1c2c(c3ccc(OC)cc31)CCCC2=O | 25.1 µM (active) | – |
| CCn1nc(NC(=O)c2ccco2)c2cc3ccc(C)cc3nc21 | 20 µM (active) | – |
| Cc1cccn2c(=O)c3cc(C#N)c(=O)n(CCCN4CCOCC4)c3nc12 | 31.6 µM (active) | – |
| O=C(CCCCn1c(=O)[nH]c2ccccc2c1=O)NCc1ccc2c(c1)OCO2 | inactive | – |
| COc1cc(C(O)c2nc3ccccc3n2C)cc(OC)c1OC (configuration not stated) | inactive | – |
| CC1(C)CN=C(N2CCN(c3ncnc4sc5c(c34)CCCC5)CC2)S1 | inactive | – |
| CCOC(=O)C1CCN(C(=O)c2oc3ccc(S(=O)(=O)N4CCCCCC4)cc3c2C)CC1 | inactive | – |
| Cc1ccc(-n2ncc3c2ncn2nc(-c4ccco4)nc32)c(C)c1 | 25.1 µM (active) | – |
| Cc1ccnc(N2CCCC(C(=O)Nc3cc(F)ccc3C)C2)n1 (configuration not stated) | 25.1 µM (active) | – |
| CCC(CCC(C)C1CCC2C3CC=C4CC(O)CC[C@@]4(C)C3CC[C@@]12C)C(C)C (some centres not stated) | inactive | – |
| CCOc1nc(OCC)nc(-n2cc(-c3ccccc3)nn2)n1 | inactive | – |
| Cc1cc(Nc2ccc(Br)cc2F)n2ncnc2n1 | inactive | – |
| Cc1c(C(=O)NCCN2CCOCC2)sc2nc(-c3ccc(F)cc3)cn12 | inactive | – |
| O=C(NCc1ccc(Cl)cc1)c1cc2c(nc3sccn32)s1 | 20 µM (active) | – |
| CCCCn1c(SCC(=O)NCC2CCCO2)nc2ccc(N3CCOCC3)cc2c1=O (configuration not stated) | 31.6 µM (active) | – |
| Cc1ccccc1NC(=O)Cc1nnc(SCC(=O)N2CCN(c3ccccc3)CC2)n1C | inactive | – |
| O=C(COc1ccc2c3c(c(=O)oc2c1)CCC3)NC1CCCCC1 | 31.6 µM (active) | – |
| COc1ccccc1Nc1ncc(C(C)=O)c(C)n1 | inactive | – |
| CC(C)(C)c1csc(NC2=NS(=O)(=O)c3ccccc32)n1 | inactive | – |
| FC(F)(F)c1ccc(CN2C[C@@H]3C(c4ccccc4)C4(c5ccccc5)CC3(C4)[C@H]2c2ccccc2)cc1 (some centres not stated) | inactive | – |
| CC[C@]1(C)CC(=O)NC1=O | inactive | – |
| COc1ccc(S(=O)(=O)N2CCCC(C(=O)N3CCN(C)CC3)C2)cc1C (configuration not stated) | inactive | – |
| CC(C)(C)C(=O)CCN1C(=O)C2(OCCO2)c2ccccc21 | inactive | – |
